Records with an inconclusive call do not appear. Active and inactive are the calls of the source. Calls follow the shape of the full dose curve.

A short description of this test: qHTS assay to identify small molecule agonists of the AP-1 signaling pathway - cell viability counter screen (AID 1159525). Also: nearly all actives have a fitted effect of over 55% in size. The settings on record: ME-180 (cervical carcinoma) AP-1-bla cells viability, ATP luminescence, 5 h; series mostly up to 76.8 µM. From the text:
National Center for Advancing Translational Sciences [NCATS]
NIH Chemical Genomics Center [NCGC]
U.S. Environmental Protection Agency [EPA]
National Institutes of Environmental Health Sciences [NIEHS]
National Toxicology Program [NTP]
U.S. Food and Drug Administration [FDA]
Activator protein-1 (AP-1), a transcription factor, plays an important role in tumor genesis by regulating genes involved in cell proliferation, differentiation, apoptosis, and angiogenesis. AP-1 activity is induced by a complex network of signaling pathways that involves extracellular signals, such as growth factors. The AP-1 protein complex formed from c-Fos and c-Jun binding to the AP-1 response element results in transcriptional activation of genes containing such elements within their promoter.
Low molecular weight molecules have been discovered and developed to modulate various components of these signaling pathways, for example, MAP kinase inhibitors. However, many points of pathway modulation remain untested due to the lack of chemical probes making this signaling locus of general interest.
Using a beta-lactamase reporter-gene under control of the AP-1 response element, a cell-based assay [CellSensor(TM) AP-1-bla ME-180 developed by Invitrogen Corp.] was used to measure EGF-induced signaling. The Tox21 10K library compounds were measured for their ability to positively modulate the action of EC50 EGF on reporter gene activity. Compounds were screened in a 15-pt titration series in 1536-well format. The cytotoxicity of the Tox21 compound library against this cell line was tested in parallel by measuring the intra cellular ATP content in the same wells.
Tox21 Assay Protocol Summary:
2500 cells/5uL in Opti-MEM medium containing 0.5% dialyzed FBS, 0.1 mM NEAA, 1 mM sodium pyruvate and 10 mM HEPES was dispensed into 1536-well black wall/clear bottom plates using a Multidrop dispenser and cells were cultured at 37 degrees Celsius overnight. Next day 23 nL of compounds dissolved in DMSO, positive controls or DMSO were delivered to each well using a pin tool. The plates were incubated at 37 degrees Celsius for 5 hours. 1 uL of LiveBLAzerTM B/G FRET substrate (Solution A+B+C+D) was added to each well using a Flying Reagent Dispenser. After incubated at room temperature for 2.5 hours the plates were measured on an EnVision plate reader at Excitation 405nm, Emission1=460nm and Emission 2=530nm. The %Activity was determined from the ratio of 460nm/530nm.
After the plates were read for Beta-Lactamase assay on Envision; 3 ul Cell Titer Glo (Promega) was added to measure the cytotoxicity and the plates were then incubated at RT in dark for 30 min. The luminescence was read on ViewLux (Perkin Elmer, Shelton, CT) using 6 sec exposure. ViewLux data was expressed as relative luminescence units.
For primary data analysis, raw plate reads for each titration point were first normalized relative to […] EGF control (100%) and DMSO only wells (basal, 0%).
For primary data analysis for viability assay, raw plate reads for each titration point were first normalized Tetra n-octyl ammonium bromide control (-100%) and DMSO (control, 100%).
On the technique in general: Quantitative high-throughput screening tests each substance at several concentrations.
As for `C=CC(=O)OCC1CCCO1` (stereo not given), the outcome was inactive.

Regarding `O=C(O)c1cc2ccccc2nc1C(=O)O`, the molecule was classed as inactive. Turning to `C=CCCCCCCCC`, the result was inactive. For `CCC(=O)Oc1ccc2c(c1)CC[C@@H]1[C@@H]2CC[C@@]2(C)[C@H]1C[C@@H](OC(=O)CC)[C@@H]2OC(=O)CC`, the call was inactive. For the molecule `CCC(C)C(=O)OCCc1ccccc1` (stereo not given), the molecule was called inactive.

Regarding `O=C(Cn1ccnc1[N+](=O)[O-])NCc1ccccc1`, the molecule was classed as inactive. Next, `O=C(Cl)c1ccccc1[N+](=O)[O-]`: “inactive”; `C=CC(=O)CCCCC`: “inactive”; `CCOc1ccccc1OCC1CNCCO1` (stereo not given): “inactive”. As to `CC/C(C)=N\O[Si](C)(O/N=C(\C)CC)O/N=C(\C)CC`, the call was inactive. `CC1=C(C(=O)O)N2C(=O)[C@@H](NC(=O)[C@H](N)c3ccccc3)[C@H]2SC1`: the molecule was called inactive. As to `C#CCN[C@@H]1CCc2ccccc21`, the call was inactive. Turning to `CC(S)C(C)S` (stereo not given), the result was inactive.

For the molecule `CC(=O)CC(=O)OC(C)(C)C`, the call was inactive.

Consider `COc1cc(OC)nc(O[C@H](C(=O)O)C(OC)(c2ccccc2)c2ccccc2)n1`, for which the molecule was called inactive. Regarding `CCCCCC(C)O` (stereo not given), the molecule was classed as inactive. `CC(C)(CO)C(O)C(=O)NCCCO` (stereo not given): the molecule was classed as inactive.

With `CC(=O)O[C@H]1C[C@@H]2CC[C@@]1(C)C2(C)C`, the result was inactive. Turning to `OCC(O)CN1CCN(c2ccccc2)CC1` (stereo not given), the molecule was classed as inactive. Consider `CC1(C)Cc2cccc(N)c2O1`, for which the outcome was inactive. Turning to `OCC1CCC(CO)CC1` (stereo not given), the outcome was inactive. Turning to `CN(C)CC/C=C1/c2ccccc2COc2ccc(CC(=O)O)cc21`, the molecule was classed as inactive. For `O=Cc1cc2ccccc2o1`, the molecule was classed as inactive. On to `Cc1ccc(C(=O)O)cc1[N+](=O)[O-]`, for which the result was inactive. To `Cc1cc(C)c(C(=O)O)c(C)c1` belongs “inactive”; to `CN(C)CCCO[C@@H]1[C@H]2OC(C)(C)O[C@H]2O[C@@H]1C(O)CO` (stereo not given in full), “inactive”; to `c1ccc2cnccc2c1`, “inactive”. Regarding `CC(=O)C1C(=O)C=C(C)OC1=O` (stereo not given), the molecule was classed as inactive. Regarding `C=CCSSCCC`, the molecule was called inactive. As for `CC(Oc1cc(Cl)ccc1Cl)C(=O)O` (stereo not given), the outcome was inactive. As for `c1ccc(-c2nn[nH]n2)cc1`, the result was inactive.

Turning to `[O-][n+]1cccc(/C(Cl)=N/OC[C@@H](O)CN2CCCCC2)c1`, the molecule was classed as inactive.

Consider `CC(C)C[C@@H]1[C@H](c2ccccc2)OC(=O)N1CCCN1CCCCCC1`, for which the molecule was classed as inactive. For `CC(C)OC(=O)CCC(=O)OC(C)C`, the molecule was called inactive. Consider `CCC[C@@H]1C[C@@H](C(=O)N[C@@H]([C@H]2O[C@H](SC)[C@H](O)[C@@H](O)[C@H]2O)[C@@H](C)O)N(C)C1`, for which the molecule was classed as inactive. In the case of `O=NN(CCCl)C(=O)NC1CCCCC1`, the molecule was called inactive.

With `OC[C@H]1O[C@@H](O[C@@H]2[C@@H](CO)O[C@](O)(CO)[C@H]2O)[C@H](O)[C@@H](O)[C@H]1O`, the molecule was classed as inactive. For `C=C(C)[C@@H]1CC=C(C)C(=O)C1`, the molecule was classed as inactive. With `O=C[O][Al]([O]C=O)[O]C=O`, the result was inactive. With `CC(=O)OCC(=O)Nc1cc(C#N)cc(NC(=O)COC(C)=O)c1Cl`, the molecule was classed as inactive.

Values taken from PubChem BioAssay (Tox21).
